DT40 TDP1 no CPT: qHTS for Inhibitors of human tyrosyl-DNA phosphodiesterase 1 (TDP1): qHTS in cells in absence of CPT; hit rate 15% among 420,000; AID 686978, 2013; Potency, µM (top dose mostly 46.2 µM), hits mostly inhibitors; DT40 Tdp1-/- hTDP1 cells, no CPT, ATP luminescence, 48 h; further: nearly all actives have a fitted effect of over 55% in size
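Chicken DT40 Tdp1-/- cells stably complemented with human TDP1 were seeded at 400 cells/well with DMSO in place of 20 nM camptothecin. After compound pinning, cells grew at least 48 hr at 37 °C; viability read by CellTiter-Glo luminescence.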
HT1080 IDH1KD tx: toxicity to HT-1080 IDH1 knockdown cells (counter line) | HT-1080 IDH1 knockdown viability, ATP luminescence, 48 h | Potency, µM (titrated, usually from 46.1 µM), most hits filed as cytotoxic | hit rate 2% among 360,000
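Assay cells: HT-1080 with IDH1 knockdown, 750 per well, RPMI/5% FBS. Exposure: 48 h at 37 °C following 2 h pre-incubation. Read: CellTiter-Glo luminescence; fitted concentration-response, curve class assigned.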
IL-1B inflam inh: blocks inflammasome-driven IL-1 beta release. activity change, % at 57.5 µM. hit rate 4.7% among 360,000. THP-1 LPS/ATP IL-1B secretion, AlphaLISA, 16 h; active compounds read low. AID 743279; in the data active means activity change below about -50%; inconclusive means mostly about -30% to -49%
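Secreted IL-1B measured by AlphaLISA bead assay after 16 h compound exposure of THP-1 cells; compounds (final up to 57.5 uM) added 1 h before LPS (250 ng/mL) and ATP (1.25 mM) stimulation; lower signal means less secretion.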
ELG1 repair inh: blocks ELG1-dependent DNA repair in HEK293T cells; hit rate 2.3% among 330,000; HEK293T ELG1-luciferase reporter, luminescence, 16 h; DNA damage induced by 5-fluorouridine; Potency, µM (titrated, usually from 46.1 µM), actives largely listed as inhibitors; further: nearly all actives have a fitted effect of over 55% in size
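DMSO vehicle served as the neutral condition. Each well held 2,000 cells given 5-fluorouridine plus compound; after 16 hr at 37 °C/5% CO2, ONE-Glo was added and luciferase measured 30 min later.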
TDP1 cell CPT: growth inhibition of DT40 Tdp1-/-;hTDP1 cells with camptothecin (screen for TDP1 inhibitors) | Potency, µM (highest dose often 46.2 µM), actives largely listed as inhibitors | AID 686979 | chicken DT40 Tdp1-/-;hTDP1 cells + 20 nM CPT, ATP luminescence, 48 h | hit rate 12% among 420,000; further: nearly all actives have a fitted effect of over 55% in size
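Chicken DT40 Tdp1-/- cells complemented with human TDP1, 400 cells/well, exposed to compounds plus 20 nM camptothecin for at least 48 h at 37 C; viability read as ATP content by CellTiter-Glo luminescence.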
HT1080-NT tox: kills 2HG-producing HT-1080-NT fibrosarcoma cells. HT-1080-NT fibrosarcoma viability, CellTiter-Glo ATP luminescence, 48 h. Potency, µM (titrated, usually from 46.1 µM), most hits filed as cytotoxic. hit rate 1.6% among 360,000;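 further: NT is the 2HG producing partner of a matched IDH1 knockdown line; nearly all actives have a fitted effect of over 55% in size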
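750 cells/well, RPMI + 5% FBS; 2 h settle, compound pin-transfer, 48 h at 37 degrees C. CellTiter-Glo 10 min RT, luminescence. Normalized to DMSO and media-only wells.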
A number is an active result; i = inactive; ? = inconclusive; nt = not tested or not shown; ! = a repeat was not active; [ ] = dose if it differs, or a comment. The list is not random: actives were taken first. Their share in the collection is about 19%. Unless noted, the call rests on the fitted dose curve; in most records, active means well fitted curve in the direction sought with a large enough effect; inconclusive means small, poorly fitted or top-dose-only effect, or another doubt; inactive means no such curve, though single readings can be large; an effect the other way counts as inactive or inconclusive.

SMILES	DT40 TDP1 no CPT	HT1080 IDH1KD tx	IL-1B inflam inh	ELG1 repair inh	TDP1 cell CPT	HT1080-NT tox
Brc1ccc(CSc2nnc(-c3cnccn3)n2Cc2ccco2)cc1	15µM	i	i	i	?	i
O=C(N=C1SC2CS(=O)(=O)CC2N1CCc1ccccc1)C1CC1 (stereo not drawn)	i	i	i	i	i	i
CCN(CC)C(=O)OCc1c(-c2ccccc2)ncc2ccccc12	23µM	i	i	?	?	i
C/C(=N\NC(=O)C(=O)Nc1cccc(Cl)c1)c1ccncc1	7.31µM	i	i	i	11.6µM	i
CC1CCCN(C(=O)C2CCN(S(=O)(=O)c3cccc4nsnc34)CC2)C1 (stereo not drawn)	i	i	i	i	i	i
NC(=S)N/N=C1\CCSc2ccc(Cl)cc21	18µM	i	i	?	21µM	i
O=C(Nc1ncc(Cc2cccc(Cl)c2)s1)C1=NCCN1	?	i	i	i	16.4µM	20µM
Cc1cc(N2CCC(C(=O)NCCC(C)C)CC2)n2nc(C)c(-c3ccc(Cl)cc3)c2n1	i	nt	nt	nt	i	nt
CCOc1cc(C=C(C(=O)OC)C(=O)OC)ccc1OCc1ccc([N+](=O)[O-])cc1	12µM	7.3µM	-118	21µM	6.5µM	5.8µM
Cc1nnc(N2CCC(C(=O)NC3CCCCC3)CC2)c2nn(-c3ccccc3)c(C)c12	i	nt	nt	nt	i	nt
COCCOC1CCN(C(=O)c2cc(COc3ccc(F)cc3F)on2)CC1	i	i	i	i	i	i
Cc1ccc2[nH]c(=O)c(CN(Cc3cccnc3)C(=O)c3ccncc3)cc2c1	21µM	?	i	i	?	?
c1csc(CNc2ncnc3nc[nH]c23)c1	?	i	i	i	?	i
N=C(N)SCCN	14.6µM	i	i	i	23.1µM	i
CCCCn1c(CNC(=O)c2ccc(OC)cc2)nnc1SCC(=O)Nc1ccccc1	i	nt	nt	nt	i	nt
Clc1ccc(-c2nn3c(-c4ccccc4)nnc3s2)cc1	i	i	i	i	?	i
Cc1ccc(S(=O)(=O)Nc2ccccc2C(O)c2ccccc2)cc1 (stereo not drawn)	18µM	i	i	?	?	i
CC(C)(C)OC(=O)C(Oc1ccccc1[N+](=O)[O-])C(=O)OC(C)(C)C	?	i	i	nt	?	i
CCC1(C)Cc2ccccc2/C(=C/C(=O)N2CCCCC2)N1 (stereo not drawn)	20.6µM	i	i	i	18.4µM	i
O=C(NNC(=O)c1cc(Br)ccc1O)c1csc(N2CCOCC2)n1	21µM	?	i	?	?	i
COc1ccc(OC)c(S(=O)(=O)NCCS(=O)(=O)N2CCN(c3ccccc3)CC2)c1	16µM!	i	i	i	21µM!	i
CC1(C(=O)NS(=O)(=O)c2ccc(F)cc2F)CCN1C(=O)c1ccccc1 (stereo not drawn)	i	?	i	nt	i	i
C/C(=N/NC(=O)CN(c1ccccc1)S(=O)(=O)c1ccccc1)c1ccccc1O	9.2µM	?	i	13µM	18.4µM	?
CC(C(Sc1ccccc1N)c1ccccc1)[N+](=O)[O-] (stereo not drawn)	3.66µM	?	-85.3	?	3.66µM	?
COc1ccc(CCCNC(=O)C2(C)Cc3c(-c4cccc(C(N)=O)c4)ccnc3O2)cc1 (stereo not drawn)	?	?	i	nt	?	?
SMILES	DT40 TDP1 no CPT	HT1080 IDH1KD tx	IL-1B inflam inh	ELG1 repair inh	TDP1 cell CPT	HT1080-NT tox
C/C(=N/NS(=O)(=O)c1ccc(Cl)cc1)c1ccncc1	i	i	i	i	?	i
Cc1cc(C)c(C)c(S(=O)(=O)NCc2ccncc2)c1C	13µM	?	i	2.9µM	21µM	i
O=C(CCCN1C(=O)c2cccc3cccc(c23)C1=O)N1CCN(c2ccc(F)cc2)CC1	16.4µM	i	-53.5	?	?	i
O=C(Cn1cc(S(=O)(=O)Cc2ccccc2)c2ccccc21)Nc1ccccc1	i	i	i	i	i	i
COc1ccccc1C(=O)Nc1ccc2nc3n(c(=O)c2c1)CCCC3	i	i	i	i	?	i
O=[N+]([O-])CC1(n2nc3ccccc3n2)CCCCC1	i	i	i	?	i	i
O=C(O)c1cn(-c2ccc(F)cc2)c2cc(N3CCNCC3)c(F)cc2c1=O	16µM	i	i	nt	?	i
C[C@]12c3[nH]c4ccc(Cl)cc4c3CCN1C(=O)[C@@H](CC(=O)NCCC1=CCCCC1)C[C@@H]2C(=O)N1CCOCC1	16µM	i	i	?	12µM	i
CN(C)Cc1cc(C(C)(C)c2cc(CN(C)C)c(O)c(CN(C)C)c2)cc(CN(C)C)c1O	i	i	-62	i	i	i
O=C(NCc1ccc2c(c1)OCO2)c1nc(S(=O)(=O)Cc2ccccc2F)ncc1Cl	2.06µM	?	-99.5	i	4.11µM	16.4µM
COc1ccc(CCNC(=O)C(=O)N2CCCC2)cc1OC	i	i	i	i	i	i

Source: PubChem
